Results as given in PubChem BioAssay AID1159580 (chemical genetic matrix, 2015).
Screen size: about 5,500 compounds; about 2,000 (36%) were called active. Not shown: some 18% with an inconclusive outcome. No stated cut-off is given here; in the data, active means normalized growth mostly below about 0.91 (no sharp cut-off); inconclusive means no clear call, values can overlap the other calls; inactive means mostly above about 0.92. The list shows a part of the results.

Test: chemical genetic growth profiling, strain panel (AID 1159580);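 further: tested at 20 µM; growth read once vehicle control cultures reached saturation at 30 °C; 1 = growth at the plate median or of vehicle wells; lower values mean less growth of the strain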
Conditions: S. cerevisiae deletion strains, growth OD
[1] = locus YAR019C, strain CDC15, hits give low values
[2] = locus YBL105C, strain PKC1, hits give low values
[3] = locus YBR135W, strain CKS1, hits give low values
[4] = locus YBR136W, strain MEC1, hits give low values
[5] = locus YBR160W, strain CDC28, hits give low values
[6] = locus YDL017W, strain CDC7, hits give low values
[7] = locus YDL028C, strain MPS1, hits give low values
[8] = locus YDL101C, strain DUN1, hits give low values
[9] = locus YDL108W, strain KIN28, hits give low values
[10] = locus YDL132W, strain cdc53, hits give low values
[11] = locus YDL214C, strain PRR2, hits give low values
[12] = locus YDR052C, strain DBF4, hits give low values
[13] = locus YDR054C, strain cdc34, hits give low values
[14] = locus YDR226W, strain ADK1, hits give low values
[15] = locus YDR477W, strain SNF1, hits give low values
[16] = locus YER123W, strain YCK3, hits give low values
[17] = locus YER133W, strain GLC7, hits give low values
[18] = locus YFL009W, strain cdc4, hits give low values
[19] = locus YFL029C, strain CAK1, hits give low values
[20] = locus YFR003C, strain YPI1, hits give low values
[21] = locus YFR019W, strain FAB1, hits give low values
[22] = locus YFR028C, strain CDC14, hits give low values
[23] = locus YGR040W, strain KSS1, hits give low values
[24] = locus YGR052W, strain FMP48, hits give low values
[25] = locus YGR092W, strain DBF2, hits give low values
[26] = locus YHR030C, strain SLT2, hits give low values
[27] = locus YHR079C, strain IRE1, hits give low values
[28] = locus YHR082C, strain KSP1, hits give low values
[29] = locus YHR205W, strain SCH9, hits give low values
[30] = locus YIL147C, strain SLN1, hits give low values
[31] = locus YJL095W, strain BCK1, hits give low values
[32] = locus YJL128C, strain PBS2, hits give low values
[33] = locus YJL157C, strain FAR1, hits give low values
[34] = locus YJR016C, strain ILV3, hits give low values
[35] = locus YJR066W, strain TOR1 (second series), hits give low values
[36] = locus YJR066W, strain TOR1, hits give low values
[37] = locus YKL048C, strain ELM1, hits give low values
[38] = locus YKL067W, strain YNK1, hits give low values
[39] = locus YKL101W, strain HSL1, hits give low values
[40] = locus YKL193C, strain SDS22, hits give low values
[41] = locus YKL203C, strain TOR2, hits give low values
[42] = locus YLR113W, strain HOG1, hits give low values
[43] = locus YLR133W, strain CKI1, hits give low values
[44] = locus YLR403W, strain SFP1, hits give low values
[45] = locus YML070W, strain DAK1, hits give low values
[46] = locus YMR001C, strain CDC5, hits give low values
[47] = locus YMR205C, strain PFK2 (second series), hits give low values
[48] = locus YMR277W, strain FCP1, hits give low values
[49] = locus YNL006W, strain LST8, hits give low values
[50] = locus YNL020C, strain ARK1, hits give low values
[51] = locus YNL161W, strain CBK1, hits give low values
[52] = locus YNL183C, strain NPR1, hits give low values
[53] = locus YNL207W, strain RIO2, hits give low values
[54] = locus YNL222W, strain SSU72, hits give low values
[55] = locus YNL307C, strain MCK1 (second series), hits give low values
[56] = locus YOL078W, strain AVO1, hits give low values
[57] = locus YOL136C, strain PFK27, hits give low values
[58] = locus YOR061W, strain CKA2, hits give low values
[59] = locus YOR119C, strain RIO1, hits give low values
[60] = locus YOR231W, strain MKK1, hits give low values
[61] = locus YOR329C, strain SCD5, hits give low values
[62] = locus YPL031C, strain PHO85, hits give low values
[63] = locus YPL153C, strain RAD53, hits give low values
[64] = locus YPL204W, strain HRR25, hits give low values
[65] = locus YPL209C, strain IPL1, hits give low values
[66] = locus YPL256C, strain CLN2, hits give low values
[67] = locus YPR025C, strain CCL1, hits give low values
[68] = locus YPR106W, strain ISR1, hits give low values
[69] = locus YPR111W, strain DBF20, hits give low values
[70] = strain NNK1, hits give low values
[71] = strain TSCII, hits give low values

Measured: normalized growth

COc1ccc(C(CC(=O)c2ccccc2)Sc2ccccc2N)cc1OC (stereo not drawn)
inactive: [1] 0.977 | [2] 0.971 | [3] 0.98 | [4] 0.972 | [5] 0.98 | [6] 0.972 | [7] 0.979 | [8] 0.976 | [9] 0.974 | [10] 0.987 | [11] 0.948 | [12] 0.974 | [13] 0.971 | [14] 0.979 | [15] 0.958 | [16] 0.935 | [17] 0.954 | [18] 0.981 | [19] 0.966 | [20] 0.972 | [21] 0.963 | [22] 0.967 | [23] 0.946 | [24] 1.02 | [25] 0.959 | [26] 0.921 | [27] 0.95 | [28] 0.985 | [29] 0.935 | [30] 0.965 | [31] 0.947 | [32] 0.944 | [33] 0.965 | [34] 0.985 | [35] 1 | [36] 0.955 | [37] 0.977 | [38] 0.946 | [39] 0.927 | [40] 0.979 | [41] 0.99 | [42] 0.898 | [43] 0.952 | [44] 0.934 | [45] 0.941 | [46] 0.965 | [47] 0.958 | [48] 0.983 | [49] 0.984 | [50] 0.961 | [51] 0.978 | [52] 0.966 | [53] 0.975 | [54] 0.979 | [55] 0.974 | [56] 0.98 | [57] 0.955 | [58] 0.934 | [59] 0.962 | [60] 0.937 | [61] 0.971 | [62] 0.957 | [63] 0.978 | [64] 0.993 | [65] 0.984 | [66] 0.899 | [67] 0.976 | [68] 0.967 | [69] 0.979 | [70] 0.968 | [71] 0.973

Cc1cc(C)cc(Sc2ccc3nnc(-c4ccccc4)n3n2)c1
inactive: [1] 0.983 | [2] 0.988 | [3] 0.984 | [4] 0.977 | [5] 0.988 | [6] 0.986 | [7] 1 | [8] 0.973 | [9] 0.993 | [10] 0.977 | [11] 0.998 | [12] 0.986 | [13] 0.975 | [14] 0.982 | [15] 0.99 | [16] 0.972 | [17] 0.978 | [18] 0.979 | [19] 0.984 | [20] 0.991 | [21] 0.962 | [22] 0.987 | [23] 0.991 | [24] 1.09 | [25] 0.977 | [26] 1.08 | [27] 1.07 | [28] 1.07 | [29] 0.988 | [30] 1 | [31] 1.06 | [32] 0.933 | [33] 0.982 | [34] 0.979 | [35] 0.942 | [36] 1.11 | [37] 0.979 | [38] 0.999 | [39] 0.986 | [40] 0.983 | [41] 1.06 | [42] 0.978 | [43] 0.998 | [44] 1 | [45] 0.983 | [46] 0.981 | [47] 0.997 | [48] 0.986 | [49] 0.998 | [50] 1 | [51] 0.986 | [52] 1.1 | [53] 0.989 | [54] 0.983 | [55] 0.995 | [56] 0.992 | [57] 0.995 | [58] 0.986 | [59] 0.993 | [60] 1.05 | [61] 0.985 | [62] 0.978 | [63] 0.944 | [64] 0.965 | [65] 0.985 | [66] 1.04 | [67] 0.984 | [68] 0.977 | [69] 0.982 | [70] 0.98 | [71] 0.982

CC(=O)c1ccc(Cl)c(NS(=O)(=O)c2cc(Cl)c(Cl)cc2Cl)c1
inactive: [1] 0.906 | [2] 0.925 | [3] 0.91 | [4] 0.914 | [6] 0.925 | [8] 0.95 | [9] 0.905 | [10] 0.9 | [11] 0.868 | [12] 0.933 | [13] 0.909 | [15] 0.799 | [16] 0.794 | [17] 0.875 | [19] 0.898 | [20] 0.917 | [21] 0.881 | [22] 0.895 | [23] 0.805 | [24] 0.781 | [25] 0.631 | [27] 0.697 | [28] 0.735 | [29] 0.801 | [30] 0.904 | [31] 0.636 | [32] 0.835 | [33] 0.877 | [34] 0.921 | [35] 0.811 | [36] 0.719 | [37] 0.843 | [38] 0.864 | [39] 0.814 | [40] 0.906 | [41] 0.905 | [43] 0.865 | [44] 0.826 | [45] 0.811 | [46] 0.899 | [47] 0.905 | [48] 0.885 | [49] 0.925 | [50] 0.829 | [51] 0.921 | [52] 0.819 | [53] 0.906 | [55] 0.786 | [56] 0.9 | [57] 0.789 | [58] 0.744 | [59] 0.832 | [60] 0.704 | [61] 0.923 | [62] 0.788 | [63] 0.768 | [64] 0.763 | [65] 0.916 | [67] 0.912 | [68] 0.904 | [70] 0.894 | [71] 0.898
active: [5] 0.886 | [7] 0.89 | [14] 0.897 | [18] 0.881 | [26] 0.317 | [42] 0.648 | [54] 0.884 | [66] 0.664 | [69] 0.858
